Test results reported in PubChem BioAssay (NCATS).
Inconclusive results are not listed. Activity calls are given as the source filed them. Unless noted, calls come from the whole dose curve; as a rule, active = well fitted curve in either direction with a large enough effect (not every such curve was filed as active); inconclusive = small, poorly fitted or top-dose-only effect, or another doubt; inactive = flat fitted curve, though single readings scatter.

Experiments:
[1] = target: Lysosomal acid glucosylceramidase (Homo sapiens) (UniProt P04062); test: Glucocerebrosidase-p2 (AID 348; in the data active = potency below about 10 µM; note: potency is the fitted concentration of half-maximal effect); details: purified GBA, blue fluorogenic substrate, 40 min
Lysosomal acid glucosylceramidase (Homo sapiens), sequence (P04062 whole entry, looked up): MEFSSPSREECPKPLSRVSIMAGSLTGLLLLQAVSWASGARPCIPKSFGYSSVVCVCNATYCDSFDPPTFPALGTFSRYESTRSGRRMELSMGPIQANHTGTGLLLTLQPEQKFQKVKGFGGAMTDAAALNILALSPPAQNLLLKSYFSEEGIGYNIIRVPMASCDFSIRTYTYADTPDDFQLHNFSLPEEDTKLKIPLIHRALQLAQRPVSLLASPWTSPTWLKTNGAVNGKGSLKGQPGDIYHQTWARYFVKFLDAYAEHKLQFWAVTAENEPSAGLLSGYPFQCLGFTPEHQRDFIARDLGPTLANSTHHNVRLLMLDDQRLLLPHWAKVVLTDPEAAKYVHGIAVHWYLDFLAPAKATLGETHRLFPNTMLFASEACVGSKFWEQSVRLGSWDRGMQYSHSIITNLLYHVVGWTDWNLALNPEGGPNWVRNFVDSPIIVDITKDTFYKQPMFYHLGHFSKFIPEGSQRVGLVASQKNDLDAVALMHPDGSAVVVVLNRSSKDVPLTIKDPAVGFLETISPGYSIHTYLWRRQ
In short: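 Compounds titrated from 0.6 nM upwards against 0.2 nM enzyme in pH 5.9 citric acid/KH2PO4, taurocholate, tween-20; blue fluorogenic substrate 80 uM, 40 min room temperature, stopped and read Ex 365/Em 440 for AC50.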

[2] = AP1 Signaling Pathway (AID 357); details: ME-180 AP-1-bla reporter, EGF-induced, beta-lactamase ratio, 5 h; at 7.69 µM (top of the series) unless noted;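 note: ME-180 reporter cells stimulated with EGF at its EC50 level; % is set by controls: 0 for no effect and ±100 for the full control effect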
In short: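 Read-out was the 460nm/530nm emission ratio (excitation 405nm) after CCF4 loading for 2.5 hours at room temperature. Cells carried an AP-1-driven beta-lactamase reporter, were stimulated with EC50 EGF plus compound for 5 hours, and AC50 values came from titrations.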

[3] = NFAT Signaling Pathway (AID 444); details: Jurkat NFAT-bla M1, carbachol, beta-lactamase ratio, 5 h; at 7.69 µM (top of the series) unless noted;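 note: carbachol stimulus at about its EC50 of 1 µM final; % is set by controls: 0 for no effect and ±100 for the full control effect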
In short: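 Read-out: CCF4 FRET ratio (460 nm/530 nm) after 1 h RT dye loading, used for %activity and AC50 from titration series. Cells: Jurkat NFAT-β-lactamase/M1 line, treated with compound plus 1 uM carbachol for 5 h, 37 °C.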

[4] = Stat Signaling Pathway (AID 446); details: ME-180 (cervical carcinoma) SIE beta-lactamase reporter, IL-6 stimulated, 5 h; at 7.69 µM (top of the series) unless noted;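 note: ME-180 cervical cancer cells given 40 pM IL-6 alongside compound; SIE-controlled beta-lactamase reporter measured as 460/530 nm FRET emission ratio; % is set by controls: 0 for no effect and ±100 for the full control effect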
In short: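 IL-6/STAT signaling read in ME-180 cells via an SIE beta-lactamase reporter. Stimulus was 40 pM IL-6 (its AC50) for 5 hrs, so both activation and inhibition register.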

[5] = target: Glucocorticoid receptor (Homo sapiens) (UniProt P04150); test: GR-EFC Redistribution (AID 451; calls by dose curve; note: potency is the fitted concentration of half-maximal effect); details: CHO-K1 GR-EFC translocation, beta-gal luminescence, 2 h
Glucocorticoid receptor (Homo sapiens), sequence (P04150 whole entry, looked up, the tested form may be a part): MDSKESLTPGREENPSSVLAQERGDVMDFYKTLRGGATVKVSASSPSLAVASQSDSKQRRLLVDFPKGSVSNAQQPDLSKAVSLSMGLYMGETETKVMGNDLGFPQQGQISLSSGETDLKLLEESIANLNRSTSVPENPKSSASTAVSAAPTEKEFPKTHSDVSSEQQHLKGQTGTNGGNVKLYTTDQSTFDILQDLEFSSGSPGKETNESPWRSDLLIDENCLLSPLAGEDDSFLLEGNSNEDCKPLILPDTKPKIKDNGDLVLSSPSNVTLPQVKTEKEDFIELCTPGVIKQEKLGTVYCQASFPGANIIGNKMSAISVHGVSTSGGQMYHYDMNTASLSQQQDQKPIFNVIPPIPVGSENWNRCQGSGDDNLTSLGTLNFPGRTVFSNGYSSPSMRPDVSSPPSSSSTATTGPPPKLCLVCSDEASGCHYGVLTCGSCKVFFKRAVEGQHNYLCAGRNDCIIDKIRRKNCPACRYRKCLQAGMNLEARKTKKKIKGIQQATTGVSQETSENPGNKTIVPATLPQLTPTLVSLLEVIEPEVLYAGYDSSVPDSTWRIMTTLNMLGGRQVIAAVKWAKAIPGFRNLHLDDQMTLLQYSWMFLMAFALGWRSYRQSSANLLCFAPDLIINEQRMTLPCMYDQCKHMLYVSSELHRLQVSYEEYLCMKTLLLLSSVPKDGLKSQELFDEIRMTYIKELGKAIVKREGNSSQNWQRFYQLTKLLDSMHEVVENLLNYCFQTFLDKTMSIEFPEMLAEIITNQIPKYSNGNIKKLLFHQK
In short: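 Translocation of GR-ED fusion to nuclear EA restores b-gal, read by luminescence after 1 h room-temperature detection. Engineered CHO-K1 biosensor cells, 1,000/well, exposed 2 h at 37 C to titrations up to 46 uM final.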

[6] = target: Mitogen-activated protein kinase 10 (Mus musculus) (UniProt Q61831); test: JNK3 AlphaScreen Assay (AID 530); details: JNK3 lysate, c-Jun phosphorylation; series mostly up to 57.1 µM;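 note: kinase came from lysate of stimulated human HepG2 cells; signal reports phosphorylation of biotinylated GST-cJun 1-79 at Ser73 with 10 µM ATP; % is set by controls: 0 for no effect and ±100 for the full control effect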
In short: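 Compound titrations were preincubated 15 minutes at room temperature with substrate, antibody and pre-activated JNK3-containing HepG2 lysate. Reactions were started with 10 uM ATP and stopped with EDTA-containing bead buffer for AlphaScreen detection.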

[7] = target: 3',5'-cyclic-AMP phosphodiesterase 4B (Homo sapiens) (UniProt Q07343); test: qHTS Assay for Inhibitors of PDE-IV (AID 607; active = well fitted activation curve with a large enough effect in the main read-out, with a control signal flat, not every such curve was filed as active; note: % of control where 0% means no effect); details: HEK293 ACTOne CNG channel cells, membrane potential fluorescence; series mostly up to 22.9 µM
3',5'-cyclic-AMP phosphodiesterase 4B (Homo sapiens), sequence (Q07343 whole entry, looked up): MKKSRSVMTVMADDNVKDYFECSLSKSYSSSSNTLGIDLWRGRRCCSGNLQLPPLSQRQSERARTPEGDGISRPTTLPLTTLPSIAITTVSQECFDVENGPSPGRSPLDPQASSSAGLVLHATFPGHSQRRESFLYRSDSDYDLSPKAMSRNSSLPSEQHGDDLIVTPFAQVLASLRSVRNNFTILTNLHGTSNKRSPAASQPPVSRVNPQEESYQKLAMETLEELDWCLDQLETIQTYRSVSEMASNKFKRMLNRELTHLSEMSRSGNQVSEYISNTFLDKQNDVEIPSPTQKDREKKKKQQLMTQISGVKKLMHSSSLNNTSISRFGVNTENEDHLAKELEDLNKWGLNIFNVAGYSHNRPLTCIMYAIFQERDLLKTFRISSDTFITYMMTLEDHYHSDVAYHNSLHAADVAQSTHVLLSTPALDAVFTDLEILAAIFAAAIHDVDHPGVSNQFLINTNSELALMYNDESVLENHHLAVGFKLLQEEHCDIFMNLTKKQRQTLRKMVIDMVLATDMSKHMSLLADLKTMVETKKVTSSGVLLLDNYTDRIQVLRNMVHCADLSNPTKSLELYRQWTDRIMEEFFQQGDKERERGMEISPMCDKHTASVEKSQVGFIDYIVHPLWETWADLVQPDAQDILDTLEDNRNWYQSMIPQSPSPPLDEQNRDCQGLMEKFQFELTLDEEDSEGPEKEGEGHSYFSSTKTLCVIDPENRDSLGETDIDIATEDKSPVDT
In short: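 Live HEK293 cells with a modified cyclic nucleotide-gated (CNG) channel report intracellular cAMP via membrane-potential dye fluorescence (ex 535/em 590 nm). Endogenous PDE-IV was targeted. Compounds were tested at up to 22.9 uM final; RO 20-1724 100 uM served as control.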

[8] = qHTS Assay for Lipid Storage Modulators (AID 1519; calls by dose curve); details: Drosophila S3 cells, BODIPY lipid droplet/cell ratio, laser cytometry, cells loaded with oleic acid; for activity change, negative = inhibition: at 57.5 µM (top of the series)
In short: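 Cells seeded at 5,000 per well were treated with compounds over a concentration series and loaded with oleic acid (400 uM, as added). Lipid droplet fluorescence (488 nm excitation, 500-530 nm channel) was read by laser-scanning cytometry and normalized to 20 uM Triacsin C.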

[9] = Primary qHTS for small molecule stabilizers of the endoplasmic reticulum resident proteome: Secreted ER Calcium Modulated Protein (SERCaMP) assay (AID 1508630; active = well fitted inhibition curve with a large enough effect; note: % is set by controls: 0 for no effect and ±100 for the full control effect); details: SH-SY5Y GLuc-SERCaMP (Gaussia luciferase released on ER calcium loss) secretion, thapsigargin, luminescence; series mostly up to 38.4 µM
In short: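 GLuc-SERCaMP-expressing SH-SY5Y cells, pretreated 16 h with compound, are challenged with thapsigargin to empty ER calcium stores; after 4 h, coelenterazine is added directly to the medium and luminescence is imaged.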

[10] = measured here: cell count channel max response
[11] = measured here: lipid channel max response

Cn1cccc1C(=O)N1CCC[C@@]2(CCN(C(=O)Nc3cccc(F)c3)C2)C1
inactive: Potency [1] > 11.4 µM | activity change, negative = inhibition [2] -5.32% | activity change, negative = inhibition [3] 4.03% | activity, negative = inhibition [4] 5.29% | Potency [5] > 46 µM | Potency [6] | Potency [7] | activity change, negative = inhibition [8] 4.9% | outcome [9]
17.3%: max response [8, 11]
9.75%: max response [8, 10]

O=C(c1cc(C(F)(F)F)cc(C(F)(F)F)c1)N1CCC2(CC1)CCN(c1ccccc1)CC2
0.292%: max response [8, 11]
10.5%: max response [8, 10]
inactive: Potency [1] > 11.4 µM | activity change, negative = inhibition [2] 24.2% | activity change, negative = inhibition [3] -4.75% | activity, negative = inhibition [4] -7.04% | Potency [5] > 46 µM | Potency [6] | Potency [7] | activity change, negative = inhibition [8] -9.68% | outcome [9]

COCC(=O)N1CCC[C@@]2(CCN(c3ccccn3)C2)C1
inactive: Potency [1] > 11.4 µM | activity change, negative = inhibition [2] -4.6% | activity change, negative = inhibition [3] -11.3% | activity, negative = inhibition [4] -4.62% | Potency [5] > 46 µM | Potency [6] | Potency [7] | activity change, negative = inhibition [8] 2.24% | outcome [9]
-4.94%: max response [8, 10]
-1.36%: max response [8, 11]

COc1ccccc1CN1CC[C@@]2(CCCN(C(=O)c3cnccn3)C2)C1
inactive: Potency [1] > 11.4 µM | activity change, negative = inhibition [2] -0.652% | activity change, negative = inhibition [3] 0.87% | activity, negative = inhibition [4] 9.03% | Potency [5] > 46 µM | Potency [6] | Potency [7] | activity change, negative = inhibition [8] 3.53% | outcome [9]
12.1%: max response [8, 10]
17.4%: max response [8, 11]

Cc1noc(C)c1C(=O)N1CCC2(CCCN(C(=O)Nc3cccc(C#N)c3)C2)CC1
12.8%: max response [8, 10]
23.7%: max response [8, 11]
inactive: Potency [1] > 11.4 µM | activity change, negative = inhibition [2] -3.54% | activity change, negative = inhibition [3] -25.9% | activity, negative = inhibition [4] -0.0853% | Potency [5] > 46 µM | Potency [6] | Potency [7] | activity change, negative = inhibition [8] 9.42% | outcome [9]

COc1ccc(C(=O)N2CCC[C@@]3(CCN(c4ncccn4)C3)C2)cc1
inactive: Potency [1] > 11.4 µM | activity change, negative = inhibition [2] -20.4% | activity change, negative = inhibition [3] 4.77% | activity, negative = inhibition [4] 1.38% | Potency [5] > 46 µM | Potency [6] | Potency [7] | activity change, negative = inhibition [8] 4.06% | outcome [9]
12.1%: max response [8, 11]
3.46%: max response [8, 10]

CC(C)CN1CC2(CCN(C(=O)c3cnccn3)CC2)C1
inactive: Potency [1] > 11.4 µM | activity change, negative = inhibition [2] -4.93% | activity change, negative = inhibition [3] -25.4% | activity, negative = inhibition [4] -6.85% | Potency [5] > 46 µM | Potency [6] | Potency [7] | activity change, negative = inhibition [8] 3.58% | outcome [9]
13.2%: max response [8, 10]
20.3%: max response [8, 11]
